Screening results (PubChem)
The list is not random: actives were taken first. Their share in the collection is about 18%.
TDP1 cell CPT = growth inhibition of DT40 Tdp1-/-;hTDP1 cells with camptothecin (screen for TDP1 inhibitors); AID 686979; chicken DT40 Tdp1-/-;hTDP1 cells + 20 nM CPT, ATP luminescence, 48 h; hit rate 12% among 420,000; Potency, µM (doses to about 46.2 µM), most hits filed as inhibitors; also: nearly all actives have a fitted effect of over 55% in size
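Chicken DT40 Tdp1-/- cells stably complemented with human TDP1 were seeded at 400 cells/well in medium containing 20 nM camptothecin, exposed to pin-transferred compounds, and grown at 37 °C for at least 48 hr. Viability was read as ATP luminescence.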
TDP1 inh = inhibitors of human tyrosyl-DNA phosphodiesterase TDP1; recombinant TDP1, AlphaScreen DNA substrate cleavage; Q9NUW8; hit rate 0.28% among 350,000; Potency, µM (titrated, usually from 130 µM), actives largely listed as inhibitors; also: nearly all actives have a fitted effect of over 40% in size
Target sequence (Q9NUW8 whole entry, looked up): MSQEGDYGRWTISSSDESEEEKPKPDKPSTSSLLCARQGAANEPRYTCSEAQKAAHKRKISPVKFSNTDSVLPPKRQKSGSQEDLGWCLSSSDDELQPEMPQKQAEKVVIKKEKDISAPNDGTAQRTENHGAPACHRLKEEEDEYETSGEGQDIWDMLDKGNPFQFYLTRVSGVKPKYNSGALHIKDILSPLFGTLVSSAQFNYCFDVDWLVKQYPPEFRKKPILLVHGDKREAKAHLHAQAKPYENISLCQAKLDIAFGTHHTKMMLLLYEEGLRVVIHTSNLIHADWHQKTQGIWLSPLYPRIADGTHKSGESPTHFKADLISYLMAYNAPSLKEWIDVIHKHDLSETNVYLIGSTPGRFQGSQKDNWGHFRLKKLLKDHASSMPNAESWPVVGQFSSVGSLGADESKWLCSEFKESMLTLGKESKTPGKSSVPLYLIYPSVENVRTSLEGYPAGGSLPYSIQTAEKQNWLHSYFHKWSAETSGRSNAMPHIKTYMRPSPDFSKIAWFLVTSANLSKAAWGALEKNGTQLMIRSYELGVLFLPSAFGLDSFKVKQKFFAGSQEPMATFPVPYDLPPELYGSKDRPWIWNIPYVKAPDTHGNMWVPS
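Signal: AlphaScreen proximity between streptavidin donor and anti-FITC acceptor beads on intact substrate. Reaction: Tdp1 1 nM, substrate 15 nM final, 5 min RT after 15 min compound preincubation.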
DT40 TDP1 no CPT = qHTS for Inhibitors of human tyrosyl-DNA phosphodiesterase 1 (TDP1): qHTS in cells in absence of CPT; DT40 Tdp1-/- hTDP1 cells, no CPT, ATP luminescence, 48 h; Potency, µM (highest dose often 46.2 µM), most hits filed as inhibitors; hit rate 15% among 420,000; also: nearly all actives have a fitted effect of over 55% in size
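Stably hTDP1-transfected Tdp1-null chicken DT40 cells were treated with library compounds minus camptothecin and grown for at least 48 hr at 37 °C, after which cellular ATP was quantified by luminescence.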
CtBP-E1A blk = blocks the CtBP interaction with E1A; AlphaScreen GST-E1A/His-CtBP binding, 1536-well; stronger effect = lower value; hit rate 0.49% among 340,000; activity change, % (test concentration not listed); in the data active = activity change below about -65%; inconclusive = mostly about -30% to -63%
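In 5 uL wells, 23 nL compound meets equimolar GST-E1A and His-CtBP (5X stock 125 nM each) for 2 h, 37 °C. Beads (5X, 50 ug/mL) then 1 h, 37 °C, dark.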
Six1-Eya2 inh = inhibitors of human Six1/Eya2 interaction. Q15475+O00167. AlphaScreen GST-Six1/His-Eya2 binding, biochemical; stronger effect = lower value. activity change, % (concentration not given with the values). hit rate 0.56% among 360,000; in the data active = activity change below about -65%; inconclusive = mostly about -30% to -63%
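GST-Six1 + His-Eya2 (5X stock: 250/500 nM); Tris pH 8.0, 300 mM NaCl, 0.05% BSA, 0.02% Tween 20; GSH donor/Ni acceptor beads; 1 h 37 °C dark; AlphaScreen readout.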
IL-1B inflam inh = inflammasome signaling inhibition, IL-1 beta readout | THP-1 LPS/ATP IL-1B secretion, AlphaLISA, 16 h; stronger effect = lower value | activity change, % at 57.5 µM | hit rate 4.7% among 360,000; in the data active = activity change below about -50%; inconclusive = mostly about -30% to -49%
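THP-1 cells pretreated 1 hr with compounds (up to 57.5 uM final), then stimulated with LPS (250 ng/mL final) plus ATP (1.25 mM final); secreted IL-1B measured by AlphaLISA after 16 hr, decreased signal indicating inhibition.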
Numbers stand for hits; i = inactive; ? = inconclusive; nt = no result given; [ ] = dose if it differs, or a comment. Unless noted, calls follow the shape of the dose curve; as a rule, active = well fitted curve in the direction sought with a large enough effect; inconclusive = small, poorly fitted or top-dose-only effect, or another doubt; inactive = no such curve, though single readings can be large; an effect the other way counts as inactive or inconclusive.

SMILES | TDP1 cell CPT | TDP1 inh | DT40 TDP1 no CPT | CtBP-E1A blk | Six1-Eya2 inh | IL-1B inflam inh
CCCCN(CC)Cc1ccc(CNC(=O)Nc2ccccc2)o1 | 18µM | i | 10µM | i | i | i
CC(=O)c1cccc(NC(=O)CSc2ccc(-c3cccnc3)nn2)c1 | i | nt | ? | i | i | i
CCC(C)Sc1cccc(-c2nc3ccc(Cl)cn3c2NCc2ccccc2)c1 (centres undefined) | 23.1µM | i | 16.4µM | i | i | -54.2
COc1cc(OC)c(C2Nc3ccccc3NC3=C2C(=O)CC(C)(C)C3)cc1OC (centres undefined) | i | i | i | i | i | i
Cc1onc(-c2c(F)cccc2Cl)c1C(=O)Nc1cc(S(=O)(=O)N2CCCCC2)ccc1O | 16.4µM | nt | 16.4µM | i | i | i
O=C(NCc1ccco1)C1CC(c2cccc([N+](=O)[O-])c2)=NO1 (centres undefined) | ? | i | ? | i | i | i
CC(C)(C)c1ccc(C(O)c2ncc(-c3ccc4ccccc4c3)[nH]2)cc1 (centres undefined) | ? | nt | 18.4µM | i | i | i
COc1cccc(CNC(=O)c2csc3c2CCCC3)c1 | i | i | i | i | i | i
CC(C)(C)NC(=O)CN(Cc1cccs1)C(=O)CCN1CCc2ccccc21 | ? | i | i | i | i | i
COCCn1c(=N)c(S(=O)(=O)c2ccc(F)cc2)cc2c(=O)n3cccc(C)c3nc21 | ? | i | 8.2µM | nt | i | i
COc1ccc(NC(=O)c2cccc(N3C(=O)C4C5CCC(C5)C4C3=O)c2)cc1 (centres undefined) | ? | i | ? | i | i | i
O=C(Nc1cccc2ncccc12)c1ccccc1[N+](=O)[O-] | i | i | i | i | i | i
Cc1ccc2c(c1)[C@H]1[C@H](CO2)[C@H](c2ccccc2)[C@]2(C)C(=O)N(Cc3ccc(Cl)cc3)CC(=O)N12 | ? | i | 14.6µM | i | i | i
C=CCC1C=C(C)CC(CC=C)N1 (centres undefined) | i | i | i | i | i | i
Cc1ccc(NC(=O)c2ccc(N(Cc3ccccc3)S(C)(=O)=O)cc2)cc1 | ? | i[12.3 µM] | 12µM | nt | nt | nt
CCOC(=O)C(/C=N/c1cc(C)nn1-c1ccccc1)=C(\C)O | i | i | i | i | i | i
NC(=O)c1c(NC(=O)c2cnccn2)sc2c1CCCC2 | i | i | i | nt | ? | i
CCC(c1nnnn1-c1ccc2c(c1)OCCO2)N1CCN(c2ccc(OC)cc2)CC1 (centres undefined) | 20.6µM | nt | ? | i | i | i
Cc1csc(NC(=O)CCC(=O)N(CC(=O)NC2CCCC2)Cc2ccco2)n1 | i | i | i | i | i | i
N#CC(Sc1ccccn1)c1ccc(Cl)cc1 (centres undefined) | ? | i | ? | nt | i | -99.6
O=C(CSc1nc2ccccc2s1)Nn1cnnc1 | 18.4µM | i | i | i | i | i
CCN(CC)CCn1c(SCC(=O)Nc2cccc(OC)c2)nc2c(sc3ccccc32)c1=O | 18µM | i | 4.6µM | i | i | -79
O=C(N/N=C/c1cc(Cl)c(O)c(Cl)c1)c1cc2c(ccc3ccccc32)o1 | ? | i | ? | ? | i | i
COCCS(=O)(=O)N(Cc1ccc(Br)cc1)[C@@H](C)C(=O)OC | i | nt | i | i | i | i
Cc1cc(C)nc(/N=C(\N)Nc2ccc(F)c([N+](=O)[O-])c2)n1 | ? | i | ? | i | i | -92
SMILES | TDP1 cell CPT | TDP1 inh | DT40 TDP1 no CPT | CtBP-E1A blk | Six1-Eya2 inh | IL-1B inflam inh
Cc1ccc(CNC(=O)c2cc3c(=O)n4ccccc4nc3n(Cc3ccco3)c2=N)cc1 | 13µM | i | 14.6µM | i | i | -93.9
O=C(Nc1ncccc1O)c1cccc(S(=O)(=O)NCc2ccccc2)c1 | i | i | i | i | i | i
O=C(NCCc1ccccc1)c1ccc(-c2ccccc2C(F)(F)F)o1 | 9.2µM | nt | ? | i | i | -58.6
COc1ccccc1C(=O)n1nc(-c2ccco2)nc1NCc1ccc(Cl)cc1 | i | i | ? | nt | nt | nt
Clc1ccccc1NN(Cc1ccncc1)c1ccccc1Cl | ? | nt | ? | i | i | ?
Cc1nn(C)c(C(=O)Nc2cccc(Nc3ccccc3)c2)c1[N+](=O)[O-] | nt | i | nt | nt | nt | nt
Cc1onc(C(=O)N2CCOCC2)c1[N+](=O)[O-] | i | i | i | nt | i | i
CC(C)COC(=O)Nc1nnc(Cc2ccccc2)s1 | ? | i | 9.2µM | i | i | i
CC(C)(C)C(=O)N1NC(=Nc2ccccc2)SC1(C)C | i | i | 20.6µM | i | i | nt
COc1cc(OC)c(NC(=O)C2CCN(C(=O)c3sc4nc[nH]c(=O)c4c3C)CC2)cc1Cl | i | i | i | nt | nt | nt
